Laboratory results as given in the supplement of paper PMC8728848.
The entries come from a sample that favours the strongest signals as a whole.

Legend:
Assay in all cases: glycan array binding signal (z-score within array); higher = stronger binding
Details in all cases: glycan notation: IUPAC condensed, linker removed
[1] = molecular target: Fuc(a1-2)Gal(b1-3)GlcNAc(b1-2)Man(a1-3)[Fuc(a1-2)Gal(b1-3)GlcNAc(b1-2)Man(a1-6)]Man(b1-4)GlcNAc(b1-4)GlcNAc
Outline: (§1)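 Arrays were curated from the Consortium for Functional Glycomics database, 3228 in total, and kept only where the protein sequence was available. Binding is expressed as a within-array Z-score. This score was averaged across arrays of the same protein sequence at different concentrations or buffers and across linkers, and negative values can be read as non-binding.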

[2] = molecular target: Fuc(a1-2)Gal(b1-3)[Fuc(a1-4)]GlcNAc(b1-2)Man(a1-3)[Fuc(a1-2)Gal(b1-3)[Fuc(a1-4)]GlcNAc(b1-2)Man(a1-6)]Man(b1-4)GlcNAc(b1-4)[Fuc(a1-6)]GlcNAc(b1-4)[Fuc(a1-6)]GlcNAc
Outline: as §1

[3] = molecular target: Fuc(a1-2)Gal(b1-4)GlcNAc(b1-2)Man(a1-3)[Fuc(a1-2)Gal(b1-4)GlcNAc(b1-2)Man(a1-6)]Man(b1-4)GlcNAc(b1-4)GlcNAc
Outline: as §1

[4] = molecular target: Fuc(a1-2)Gal(b1-4)[Fuc(a1-3)]GlcNAc(b1-3)GalNAc
Outline: as §1

[5] = molecular target: Fuc(a1-2)[Gal(a1-3)]Gal(b1-3)GalNAc(b1-3)Gal(a1-4)Gal(b1-4)Glc
Outline: as §1

[6] = molecular target: Fuc(a1-2)[Gal(a1-3)]Gal(b1-3)GlcNAc(b1-2)Man(a1-3)[Fuc(a1-2)[Gal(a1-3)]Gal(b1-3)GlcNAc(b1-2)Man(a1-6)]Man(b1-4)GlcNAc(b1-4)[Fuc(a1-6)]GlcNAc
Outline: as §1

[7] = molecular target: Fuc(a1-2)[GalNAc(a1-3)]Gal(b1-3)GalNAc(a1-3)[Fuc(a1-2)]Gal(b1-4)GlcNAc
Outline: as §1

[8] = molecular target: Fuc(a1-2)[GalNAc(a1-3)]Gal(b1-3)GlcNAc(b1-2)Man(a1-3)[Fuc(a1-2)[GalNAc(a1-3)]Gal(b1-3)GlcNAc(b1-2)Man(a1-6)]Man(b1-4)GlcNAc(b1-4)GlcNAc
Outline: as §1

[9] = molecular target: Fuc(a1-2)[GalNAc(a1-3)]Gal(b1-4)GlcNAc(b1-2)Man
Outline: as §1

[10] = molecular target: Fuc(a1-2)[GalNAc(a1-3)]Gal(b1-4)GlcNAc(b1-6)GalNAc
Outline: as §1

[11] = molecular target: Fuc(a1-3)[Gal(b1-4)]GlcNAc(b1-6)GalNAc
Outline: as §1

Fuc(b1-3)GlcNAc = molecular target: Fuc(b1-3)GlcNAc
Outline: as §1

Gal(a1-3)Gal = molecular target: Gal(a1-3)Gal
Outline: as §1

[12] = molecular target: Gal(a1-3)Gal(b1-4)[Fuc(a1-3)]GlcNAc
Outline: as §1

[13] = molecular target: Gal(a1-4)Gal(b1-4)GlcNAc(b1-2)Man(a1-3)[Gal(a1-4)Gal(b1-4)GlcNAc(b1-2)Man(a1-6)]Man(b1-4)GlcNAc(b1-4)GlcNAc
Outline: as §1

[14] = molecular target: Gal(b1-3)GlcNAc(b1-3)Gal(b1-4)GlcNAc(b1-3)Gal(b1-4)GlcNAc(b1-2)[Gal(b1-3)GlcNAc(b1-3)Gal(b1-4)GlcNAc(b1-3)Gal(b1-4)GlcNAc(b1-6)]Man(a1-6)[Gal(b1-3)GlcNAc(b1-3)Gal(b1-4)GlcNAc(b1-3)Gal(b1-4)GlcNAc(b1-2)Man(a1-3)]Man(b1-4)GlcNAc(b1-4)[Fuc(a1-6)]GlcNAc
Outline: as §1

[15] = molecular target: Gal(b1-3)GlcNAc(b1-3)GalNAc
Outline: as §1

[16] = molecular target: Gal(b1-3)[Neu5Ac(a2-6)]GlcNAc(b1-4)Gal(b1-4)Glc
Outline: as §1

Gal(b1-4)Gal = molecular target: Gal(b1-4)Gal
Outline: as §1

[17] = molecular target: Gal(b1-4)GlcNAc(b1-2)Man(a1-3)[Gal(b1-4)GlcNAc(b1-2)Man(a1-6)]Man(b1-4)GlcNAc(b1-4)[Fuc(a1-6)]GlcNAc
Outline: as §1

[18] = molecular target: Gal(b1-4)GlcNAc(b1-2)[Gal(b1-4)GlcNAc(b1-4)]Man(a1-3)[GlcNAc(b1-4)][Gal(b1-4)GlcNAc(b1-2)[Gal(b1-4)GlcNAc(b1-6)]Man(a1-6)]Man(b1-4)GlcNAc(b1-4)GlcNAc
Outline: as §1

[19] = molecular target: Gal(b1-4)GlcNAc(b1-3)Gal(b1-3)GlcNAc
Outline: as §1

[20] = molecular target: Gal(b1-4)GlcNAc(b1-3)Gal(b1-4)GlcNAc(b1-2)Man(a1-3)[Gal(b1-4)GlcNAc(b1-3)Gal(b1-4)GlcNAc(b1-2)Man(a1-6)]Man(b1-4)GlcNAc(b1-4)[Fuc(a1-6)]GlcNAc
Outline: as §1

[21] = molecular target: Gal(b1-4)GlcNAc(b1-3)Gal(b1-4)GlcNAc(b1-2)[Gal(b1-4)GlcNAc(b1-3)Gal(b1-4)GlcNAc(b1-6)]Man(a1-6)[Gal(b1-4)GlcNAc(b1-3)Gal(b1-4)GlcNAc(b1-2)Man(a1-3)]Man(b1-4)GlcNAc(b1-4)GlcNAc
Outline: as §1

B1: PX14375l-pdi-526-25-526 (Parabacteroides distasonis) (protein)
chain: DEEPKSTLTDVAYYKTQSQMESNVNYLYRTGAIGSYVDFGSAYIGPFASIQEELTGYFSNSYEGQEIVCRYTRELTRQQNTMQLASKMDKVWDDCYRGINVANGAIKHMPEVPMDQATADRLTAEAKFFRAFNYFYLVKTFGAVPFYTDPYELAENMELPRTETSTIYNQIESDLKDAMNVLPEATFAANGHRITKYVAAMTLTDVYMYQHKYAEAAETVRIVVNSNHKLTTNDDLAMNSAFNKLRSTDDLDEAIYAYEYDNQISPSNWLPTYAFDGDASSNGLFGTYAITQKVHGPNDRYLNIYESNDLRRQPNQFYHWTYTNPKTGKVWNSVGNAACCWYYYDEDALLTTGRGTKDWNVYRYAEALLDAAESIAQSTGVTAEAAGYLAQVKARANMEGKTAAEIASSLQSMGKQAFIEECWTERLRELPLEFKMWDMCVRTGMFPNISETTPGQVTYIPLVGAKNASGATIKESDLLWPLSVNEIQRNPSLTQNEGYSAK
**Q.** For B1, which “glycan array binding signal (z-score)” value [1] is on record?
**A.** The value was -0.052.

**Q.** What about the “glycan array binding signal (z-score)” value [2] of the same binder?
**A.** The value was 0.236.

**Q.** And the “glycan array binding signal (z-score)” value [3]?
**A.** The value was 3.23.

**Q.** What about the “glycan array binding signal (z-score)” value [4] of the same binder?
**A.** The value was 3.32.

**Q.** What about the “glycan array binding signal (z-score)” value [5] of the same binder?
**A.** The value was -0.21.

**Q.** What about the “glycan array binding signal (z-score)” value [6] of the same binder?
**A.** The value was 0.373.

**Q.** What about the “glycan array binding signal (z-score)” value [7] of the same binder?
**A.** Its value is -0.255.

**Q.** And the “glycan array binding signal (z-score)” value [8]?
**A.** Its value is 2.42.

**Q.** And the “glycan array binding signal (z-score)” value [9]?
**A.** Its value is -0.233.

**Q.** And the “glycan array binding signal (z-score)” value [10]?
**A.** Its value is -0.22.

**Q.** What about the “glycan array binding signal (z-score)” value [11] of the same binder?
**A.** The value was 2.66.

**Q.** And the “glycan array binding signal (z-score)” value (Fuc(b1-3)GlcNAc)?
**A.** The value was -0.225.

**Q.** And the “glycan array binding signal (z-score)” value (Gal(a1-3)Gal)?
**A.** The value was -0.181.

**Q.** What about the “glycan array binding signal (z-score)” value [12] of the same binder?
**A.** The value was -0.3.

**Q.** What about the “glycan array binding signal (z-score)” value [13] of the same binder?
**A.** Its value is 1.19.

**Q.** What about the “glycan array binding signal (z-score)” value [14] of the same binder?
**A.** The value was 8.4.

**Q.** What about the “glycan array binding signal (z-score)” value [15] of the same binder?
**A.** The value was -0.323.

**Q.** What about the “glycan array binding signal (z-score)” value [16] of the same binder?
**A.** Its value is -0.125.

**Q.** What about the “glycan array binding signal (z-score)” value (Gal(b1-4)Gal) of the same binder?
**A.** The value was -0.301.

**Q.** What about the “glycan array binding signal (z-score)” value [17] of the same binder?
**A.** The value was 0.272.

**Q.** What about the “glycan array binding signal (z-score)” value [18] of the same binder?
**A.** Its value is 3.87.

**Q.** And the “glycan array binding signal (z-score)” value [19]?
**A.** The value was -0.16.

**Q.** What about the “glycan array binding signal (z-score)” value [20] of the same binder?
**A.** The value was 4.03.

**Q.** And the “glycan array binding signal (z-score)” value [21]?
**A.** The value was 4.11.
